This passage reports Potency results from PubChem BioAssay (NCATS).

The structures appear in SMILES notation. Records with an inconclusive call do not appear. Active and inactive are the calls of the source. Unless noted, calls come from the whole dose curve; as a rule, active = well fitted curve in the direction sought with a large enough effect; inconclusive = small, poorly fitted or top-dose-only effect, or another doubt; inactive = no such curve, though single readings can be large; an effect the other way counts as inactive or inconclusive.

In experiment [1] the target is Cytochrome P450 1A2 (Homo sapiens) (UniProt P05177). The experiment is described as follows: p450-cyp1a2 (AID 410; calls by dose curve; note: potency is the fitted concentration of half-maximal effect). The method, boiled down:
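Read-out is luminescence from luciferin produced by CYP1A2 demethylation of Luciferin-ME (100uM, at Km). Detection reagent stopped the 60 min NADPH-dependent reaction; signals were normalized to 57 uM furafylline.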

Experiment [2] deals with Mitogen-activated protein kinase 10 (Mus musculus) (UniProt Q61831). The experiment is described as follows: JNK3 AlphaScreen Assay (AID 530; active = well fitted curve in either direction with a large enough effect, not every such curve was filed as active;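 note: kinase came from lysate of stimulated human HepG2 cells; signal reports phosphorylation of biotinylated GST-cJun 1-79 at Ser73 with 10 µM ATP; series mostly up to about 57 µM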). The method, boiled down: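 Biotinylated GST-cJun(1-79) served as substrate for JNK3 in HepG2 lysates stimulated with IL-1beta and TNF-alpha. ATP was 10 uM final, pH 7.6. Ser73 phosphorylation was quantified by AlphaScreen (680 nm excitation).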

For experiment [3], the target named is 3',5'-cyclic-AMP phosphodiesterase 4B (Homo sapiens) (UniProt Q07343). Briefly: qHTS Assay for Inhibitors of PDE-IV (AID 607; active = well fitted activation curve with a large enough effect in the main read-out, with a control signal flat, not every such curve was filed as active). The method, boiled down: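 The readout is membrane depolarisation from a cAMP-sensing CNG channel, detected with a potential dye at ex 535/em 590. Cells were HEK293-derived (endogenous PDE-IV) at 1000 cells/well, titrated up to 22.9 uM final.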
Sequence of 3',5'-cyclic-AMP phosphodiesterase 4B (Homo sapiens) (Q07343 whole entry, looked up): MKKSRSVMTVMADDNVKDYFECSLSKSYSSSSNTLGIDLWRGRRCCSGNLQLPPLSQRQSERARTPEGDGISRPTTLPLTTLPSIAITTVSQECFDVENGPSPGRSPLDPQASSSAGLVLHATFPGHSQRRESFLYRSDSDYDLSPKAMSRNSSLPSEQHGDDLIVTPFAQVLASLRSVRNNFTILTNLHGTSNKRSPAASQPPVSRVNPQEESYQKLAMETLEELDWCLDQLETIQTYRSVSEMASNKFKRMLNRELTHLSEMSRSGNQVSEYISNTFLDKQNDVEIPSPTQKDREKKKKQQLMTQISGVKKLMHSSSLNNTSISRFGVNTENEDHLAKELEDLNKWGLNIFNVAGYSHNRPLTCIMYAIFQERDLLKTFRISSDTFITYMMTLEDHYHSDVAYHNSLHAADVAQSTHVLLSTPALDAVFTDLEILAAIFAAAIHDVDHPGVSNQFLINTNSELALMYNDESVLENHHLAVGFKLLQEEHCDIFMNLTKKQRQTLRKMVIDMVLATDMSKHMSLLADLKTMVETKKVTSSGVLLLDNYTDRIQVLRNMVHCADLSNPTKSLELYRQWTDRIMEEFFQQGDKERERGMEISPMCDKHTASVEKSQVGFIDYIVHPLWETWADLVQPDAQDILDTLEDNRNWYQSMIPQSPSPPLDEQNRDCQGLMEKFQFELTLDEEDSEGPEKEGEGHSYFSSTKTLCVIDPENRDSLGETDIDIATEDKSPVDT

In experiment [4] the target is Cytochrome P450 3A4 (Homo sapiens) (UniProt P08684). Briefly: qHTS Assay for Inhibitors and Substrates of Cytochrome P450 3A4 (AID 884). Note: potency is the fitted concentration of half-maximal effect; nearly all actives have a fitted effect of over 50% in size. The method, boiled down: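 Luminescent readout of luciferin produced by CYP3A4 (20 nM) dealkylation of Luciferin-PPXE, 25 uM (its KM). NADPH-driven reaction ran 60 min at RT after 10 min compound preincubation; data scaled to 57 uM ketoconazole as 100% inhibition.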
Sequence of Cytochrome P450 3A4 (Homo sapiens) (P08684 whole entry, looked up): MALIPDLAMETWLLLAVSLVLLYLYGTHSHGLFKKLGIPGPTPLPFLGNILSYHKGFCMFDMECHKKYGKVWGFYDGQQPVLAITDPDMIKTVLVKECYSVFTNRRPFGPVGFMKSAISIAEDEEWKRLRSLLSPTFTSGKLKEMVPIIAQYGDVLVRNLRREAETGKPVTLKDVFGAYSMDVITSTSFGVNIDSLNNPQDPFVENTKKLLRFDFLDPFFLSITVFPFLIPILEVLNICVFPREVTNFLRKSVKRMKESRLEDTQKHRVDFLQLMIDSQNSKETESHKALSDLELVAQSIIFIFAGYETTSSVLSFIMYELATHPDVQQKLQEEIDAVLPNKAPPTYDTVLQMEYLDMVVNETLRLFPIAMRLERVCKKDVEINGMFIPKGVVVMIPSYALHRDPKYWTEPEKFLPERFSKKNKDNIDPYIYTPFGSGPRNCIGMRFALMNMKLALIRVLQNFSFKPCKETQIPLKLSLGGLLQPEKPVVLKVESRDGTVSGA

Experiment [5] shares this target. The experiment is described as follows: qHTS Assay for Activators of Cytochrome P450 3A4 (AID 885). Note: nearly all actives have a fitted effect of over 65% in size. The method, boiled down: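 Activators are scored by enhanced luminescence from CYP3A4 conversion of luciferin-PPXE (25uM, equal to KM) to luciferin, after 60 min at RT with an NADPH-regenerating system.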
Experiment [6] deals with Cytochrome P450 2C9 (Homo sapiens) (UniProt P11712). Briefly: qHTS Assay for Inhibitors and Substrates of Cytochrome P450 2C9 (AID 883). Note: nearly all actives have a fitted effect of over 60% in size. Note: potency is the fitted concentration of half-maximal effect. The method, boiled down: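 A luminogenic readout tracked human CYP2C9 (10nM) converting deoxyluciferin (100uM, at KM) in 25mM KPO4 during 60 min at 37C with regenerated NADPH. Values normalized to 57uM sulphaphenazole as complete inhibition.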
Sequence of Cytochrome P450 2C9 (Homo sapiens) (P11712 whole entry, looked up): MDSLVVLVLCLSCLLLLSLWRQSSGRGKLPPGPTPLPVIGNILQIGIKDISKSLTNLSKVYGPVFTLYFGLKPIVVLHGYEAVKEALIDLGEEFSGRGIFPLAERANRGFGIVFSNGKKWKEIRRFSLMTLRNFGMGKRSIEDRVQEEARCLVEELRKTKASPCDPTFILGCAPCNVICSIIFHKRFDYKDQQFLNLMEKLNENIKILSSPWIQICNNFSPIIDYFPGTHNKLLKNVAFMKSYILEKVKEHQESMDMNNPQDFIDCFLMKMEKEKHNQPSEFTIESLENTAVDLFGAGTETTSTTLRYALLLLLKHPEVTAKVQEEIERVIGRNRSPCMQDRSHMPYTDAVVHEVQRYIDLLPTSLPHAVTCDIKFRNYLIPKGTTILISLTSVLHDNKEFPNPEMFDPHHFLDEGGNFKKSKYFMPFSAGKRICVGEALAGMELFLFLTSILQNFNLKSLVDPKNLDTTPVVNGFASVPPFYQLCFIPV

Experiment [7] concerns the target Cytochrome P450 2D6 (Homo sapiens) (UniProt P10635). Briefly: qHTS Assay for Inhibitors and Substrates of Cytochrome P450 2D6 (AID 891). Note: nearly all actives have a fitted effect of over 60% in size. Note: potency is the fitted concentration of half-maximal effect. The method, boiled down:
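Luminescent read-out of luciferin formed by 5 nM human CYP2D6 demethylating 30 uM Luciferin-ME EGE (Km level) over 60 min at room temperature after NADPH regeneration addition. Data normalized to full inhibition by 1.43 uM quinidine.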

Experiment [8] has as its target Cytochrome P450 2C19 (Homo sapiens) (UniProt P33261). The experiment is described as follows: qHTS Assay for Inhibitors and Substrates of Cytochrome P450 2C19 (AID 899). Note: nearly all actives have a fitted effect of over 60% in size. Note: potency is the fitted concentration of half-maximal effect. The method, boiled down: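 NADPH-dependent conversion of Luciferin-H EGE (10uM, at KM) by 5nM enzyme in 50mM KPO4, 60 min at 37C following 10 min compound preincubation. Stopped with luciferin detection buffer; luminescence read after 20 min.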

Sequence of Cytochrome P450 2D6 (Homo sapiens) (P10635 whole entry, looked up): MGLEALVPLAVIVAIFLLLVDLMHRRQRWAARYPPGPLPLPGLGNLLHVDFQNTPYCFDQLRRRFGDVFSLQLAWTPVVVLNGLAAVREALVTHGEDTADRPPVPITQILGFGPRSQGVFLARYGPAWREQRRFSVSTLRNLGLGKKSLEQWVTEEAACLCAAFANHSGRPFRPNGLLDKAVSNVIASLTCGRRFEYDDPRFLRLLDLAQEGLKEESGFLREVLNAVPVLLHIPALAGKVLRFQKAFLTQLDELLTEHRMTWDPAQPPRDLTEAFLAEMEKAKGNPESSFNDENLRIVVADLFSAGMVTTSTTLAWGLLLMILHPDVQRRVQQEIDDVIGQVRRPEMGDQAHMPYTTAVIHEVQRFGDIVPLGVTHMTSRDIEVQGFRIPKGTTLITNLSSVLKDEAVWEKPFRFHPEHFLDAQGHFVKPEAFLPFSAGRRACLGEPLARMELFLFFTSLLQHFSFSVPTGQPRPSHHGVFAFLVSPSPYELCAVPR
Sequence of Cytochrome P450 2C19 (Homo sapiens) (P33261 whole entry, looked up): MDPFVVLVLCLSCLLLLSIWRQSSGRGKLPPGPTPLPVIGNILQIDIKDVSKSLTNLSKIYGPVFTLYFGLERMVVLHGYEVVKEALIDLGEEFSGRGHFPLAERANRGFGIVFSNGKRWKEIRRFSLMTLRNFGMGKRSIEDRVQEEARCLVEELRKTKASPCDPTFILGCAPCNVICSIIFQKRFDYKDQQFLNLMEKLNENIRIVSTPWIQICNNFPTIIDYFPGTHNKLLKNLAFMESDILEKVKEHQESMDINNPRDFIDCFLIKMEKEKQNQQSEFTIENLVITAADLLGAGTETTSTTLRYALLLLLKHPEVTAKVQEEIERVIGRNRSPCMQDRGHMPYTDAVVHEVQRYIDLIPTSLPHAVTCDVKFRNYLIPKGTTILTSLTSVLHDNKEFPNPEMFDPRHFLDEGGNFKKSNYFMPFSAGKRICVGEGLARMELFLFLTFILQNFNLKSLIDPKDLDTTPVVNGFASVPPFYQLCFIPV
Sequence of Cytochrome P450 1A2 (Homo sapiens) (P05177 whole entry, looked up): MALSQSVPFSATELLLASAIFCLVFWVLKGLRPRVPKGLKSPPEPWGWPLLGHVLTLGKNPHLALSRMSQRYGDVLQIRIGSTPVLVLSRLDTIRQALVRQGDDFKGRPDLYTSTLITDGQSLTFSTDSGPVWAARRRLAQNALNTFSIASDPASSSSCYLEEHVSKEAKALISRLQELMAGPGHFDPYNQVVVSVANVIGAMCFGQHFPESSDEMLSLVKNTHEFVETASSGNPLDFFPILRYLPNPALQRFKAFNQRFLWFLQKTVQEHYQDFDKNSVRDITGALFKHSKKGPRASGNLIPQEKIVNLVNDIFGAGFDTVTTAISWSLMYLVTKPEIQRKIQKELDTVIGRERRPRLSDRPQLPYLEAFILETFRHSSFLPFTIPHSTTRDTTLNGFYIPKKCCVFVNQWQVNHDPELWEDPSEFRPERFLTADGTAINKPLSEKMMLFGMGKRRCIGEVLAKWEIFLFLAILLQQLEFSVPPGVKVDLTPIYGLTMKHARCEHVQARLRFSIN

Consider `COC(=O)[C@H]1C[C@@H]1[C@H](NC(=O)c1cccnc1)c1ccccc1`, for which the Potency in experiment [1] is 12.6 µM (active); in experiment [4] it was 5.01 µM (active). Besides, the Potency result in experiment [2], in experiment [3] and in experiment [5] was “inactive” throughout.

Consider `CC1(C)C(=O)C(c2ccccc2)=C2CN3C(=O)N(CCc4ccccc4)C(=O)C3(Cc3ccc(F)cc3)C=C21` (stereo not drawn), for which the Potency in experiment [1] is 15.8 µM (active); in experiment [4], 3.16 µM (active). The Potency result in experiment [2], in experiment [3] and in experiment [5] was “inactive” throughout.

`CC(C)[C@@H](CC(=O)N[C@@H]1CCNC[C@H]1C(=O)N[C@H](CC(=O)N[C@@H](CCC(=O)O)CC(=O)O)Cc1ccccc1)NC(=O)C[C@H](Cc1c[nH]c2ccccc12)NC(=O)[C@@H]1CNCC[C@H]1N`: the Potency entry in experiment [1], in experiment [2], in experiment [3], in experiment [6], in experiment [7] and in experiment [8] was “inactive” throughout.

In the case of `COC(=O)[C@@]1(Cc2ccccc2)[C@H]2c3cc(C(=O)N4CCCC4)n(Cc4c(CO)[nH]cc(C)c4=O)c3C[C@H]2CN1C(=O)c1ccccc1`, the Potency in experiment [1] is 5.01 µM (active); in experiment [4], 2.51 µM (active). The Potency entry in experiment [2], in experiment [3] and in experiment [5] was “inactive” in each case.

Regarding `COC(=O)[C@@]1(Cc2ccc(F)cc2)[C@@H]2[C@@H](CC(=O)[C@H]2CC(=O)C(=O)N(C)C)CN1C(=O)c1ccccc1`, the Potency result in experiment [1], in experiment [2], in experiment [3] and in experiment [5] was “inactive” each time. Further, the Potency in experiment [4] is 6.31 µM (active).

Turning to `C[C@@H](C(=O)Nc1ccc2ccccc2c1)[C@H]1C[C@]1(C)[C@H](NS(=O)(=O)c1ccc2ccccc2c1)c1ccccc1`, the Potency result in experiment [1], in experiment [2], in experiment [3] and in experiment [5] was “inactive” in each case. For the same molecule, the results for the Potency in experiment [4], in experiment [7] and in experiment [8] were 7.94 µM (active), 3.16 µM (active) and 0.251 µM (active), respectively.

On to `C=C(CC1([C@@H](NP(=O)(c2ccccc2)c2ccccc2)[C@H]2C[C@@H]2CCN(C(=O)OCC)S(=O)(=O)c2ccc(C)cc2)CC1)c1ccccc1`, for which the Potency result in experiment [1], in experiment [2], in experiment [3] and in experiment [5] was “inactive” each time. Besides, the Potency in experiment [4] was 1.58 µM (active).

Turning to `C[C@@H](C(=O)NCc1ccccn1)[C@H]1C[C@]1(C)[C@H](NC(=O)OCc1ccccc1)c1ccccc1`, the Potency is 25.1 µM (active) in experiment [1], 5.01 µM (active) in experiment [4], 12.6 µM (active) in experiment [7] and 2 µM (active) in experiment [8]. Moreover, the Potency result in experiment [2], in experiment [3] and in experiment [5] was “inactive” in each case.

In the case of `COC(=O)Cn1c(C(=O)N2CCCC2)cc2c1C[C@H]1CN(C(=O)c3ccccc3)[C@@](Cc3ccc(F)cc3)(C(=O)OC)[C@@H]21`, the Potency is 15.8 µM (active) in experiment [1] and 3.16 µM (active) in experiment [4]. Besides, the Potency result in experiment [2], in experiment [3] and in experiment [5] was “inactive” each time.

`COC(=O)[C@@]1(Cc2ccc(F)cc2)[C@H]2c3cc(C(=O)N(C)C)n(Cc4c(CO)[nH]cc(C)c4=O)c3C[C@H]2CN1C(=O)c1ccccc1`: the Potency in experiment [1] was 25.1 µM (active); in experiment [4] it was 1.58 µM (active). For the same molecule, the Potency entry in experiment [2], in experiment [3] and in experiment [5] was “inactive” in each case.

For `C[C@@H](C(=O)NCc1ccc(S(C)(=O)=O)cc1)[C@H]1C[C@]1(C)[C@H](NC(=O)OCc1ccccc1)c1ccccc1`, the Potency in experiment [1] is 12.6 µM (active); in experiment [4] it was 3.16 µM (active); in experiment [7] it was 0.398 µM (active). The Potency result in experiment [2], in experiment [3] and in experiment [5] was “inactive” throughout.

Turning to `COC(=O)[C@@]1(Cc2ccc(F)cc2)[C@@H]2[C@@H](CC(=O)[C@H]2CC(=O)C(=O)N2CCCC2)CN1C(=O)c1ccccc1`, the Potency result in experiment [1], in experiment [2], in experiment [3] and in experiment [5] was “inactive” in each case. Also, in experiment [4], the Potency is 1.58 µM (active).

Consider `CNC(=O)[C@H](C)[C@H]1C[C@]1(C)[C@H](NC(=O)OCc1ccccc1)c1ccccc1`, for which the results for the Potency in experiment [1] and in experiment [4] were 20 µM (active) and 2 µM (active), respectively. For the same molecule, the Potency entry in experiment [2], in experiment [3] and in experiment [5] was “inactive” in each case.

On to `CCCc1cc2c(n1Cc1ccc(OC)cc1)C(C)C1CN(C(=O)c3ccccc3)C(C)(C(=O)OC)C21` (stereo not drawn), for which the Potency in experiment [1] was 15.8 µM (active); in experiment [4], 3.16 µM (active). Besides, the Potency result in experiment [2], in experiment [3] and in experiment [5] was “inactive” each time.

Turning to `COC(=O)[C@@]1(Cc2ccc(F)cc2)[C@H]2c3cc(C(=O)N4CCCC4)n(Cc4c(CO)[nH]cc(C)c4=O)c3C[C@H]2CN1C(=O)c1ccccc1`, the Potency in experiment [1] is 20 µM (active); in experiment [4], 2 µM (active). For the same molecule, the Potency result in experiment [2], in experiment [3] and in experiment [5] was “inactive” in each case.

As to `COC(=O)[C@H]1C[C@@H]1[C@H](NC(=O)c1cc(C)nn1C)c1ccccc1`, the Potency is 20 µM (active) in experiment [1] and 6.31 µM (active) in experiment [4]. For the same molecule, the Potency entry in experiment [2], in experiment [3] and in experiment [5] was “inactive” throughout.

As to `COC(=O)[C@@]1(Cc2ccc(OC)cc2)[C@H]2c3cc(C(=O)N4CCCC4)n(Cc4ccc(C(F)(F)F)nc4)c3C[C@H]2CN1C(=O)c1ccccc1`, the Potency entry in experiment [1], in experiment [2], in experiment [3] and in experiment [5] was “inactive” each time. In addition, in experiment [4], the Potency was 3.16 µM (active).

On to `Cc1nn(C)c(Cl)c1S(=O)(=O)N[C@@H](c1ccccc1)[C@]1(C)C[C@H]1[C@@H](C)C(=O)Nc1ccc2ccccc2c1`, for which the Potency in experiment [1] was 5.01 µM (active); in experiment [4] it was 1.26 µM (active). For the same molecule, the Potency result in experiment [2], in experiment [3] and in experiment [5] was “inactive” each time.

Consider `CC1(C)C(=O)C(c2ccccc2)=C2CN3C(=O)N(CCc4ccccc4)C(=O)C3(Cc3ccccc3)C=C21` (stereo not drawn), for which the figures for the Potency in experiment [1] and in experiment [4] were 6.31 µM (active) and 2 µM (active), respectively. The Potency entry in experiment [2], in experiment [3] and in experiment [5] was “inactive” in each case.

As to `C[C@@H](C(=O)NCCF)[C@H]1C[C@]1(C)[C@H](NC(=O)OCc1ccccc1)c1ccccc1`, the Potency in experiment [7] is 6.31 µM (active).

Regarding `CCCc1cc2c(n1CCc1ccc(Cl)cc1)C(C)C1CN(C(=O)c3ccccc3)C(C)(C(=O)OC)C21` (stereo not drawn), the Potency in experiment [7] was 5.01 µM (active).

Take `CCCC[C@@H]1C[C@H]1C(NC(=O)c1ccccc1)c1ccccc1C(F)(F)F` (stereo partly drawn): the Potency in experiment [1] was 10 µM (active); in experiment [6], 1.26 µM (active); in experiment [8], 0.501 µM (active). Also, the Potency entry in experiment [2] and in experiment [5] was “inactive” each time.
